Molecules are shown by their SMILES. The panel holds about 83,000 compounds, 20% with a hit somewhere; the sample as a whole holds those more often.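 96-well plates, one dose, 48 hours. Percent growth reported; active if below 10.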 Unmarked numbers belong to inactive results. Active and inactive are the calls of the source.

Among the test systems are SN12C renal; TK-10 renal; ACHN renal; CAKI-1 renal; A498 renal; CCRF-CEM leukemia; MOLT-4 leukemia; SR leukemia; RPMI-8226 leukemia; OVCAR-8 ovarian; OVCAR-5 ovarian; OVCAR-4 ovarian; SK-OV-3 ovarian; OVCAR-3 ovarian; HS 578T breast; NCI/ADR-RES ovarian; EKVX NSCLC; UO-31 renal; IGROV1 ovarian.
What all share (test): NCI-60 one-dose screen, 48 h (100 = growth as untreated, 0 = no growth, -100 = all killed)
What all share (conditions): 10 µM

Consider `Nc1nc(Cn2c(-c3nonc3N)nc3ccccc32)nc(N2CCCCC2)n1`, for which the growth in the experiment with SN12C renal is 98.2%; with TK-10 renal it was 109%; with ACHN renal, 95.3%; in the experiment on CAKI-1 renal, 85.8%; in the experiment on A498 renal, 88.6%; in the experiment with CCRF-CEM leukemia it was 85.7%. Further, the growth in the experiment with MOLT-4 leukemia is 83.2%; in the experiment with SR leukemia, 58.9%; in the experiment with RPMI-8226 leukemia it was 68%; with OVCAR-8 ovarian, 93.2%; in the experiment with OVCAR-5 ovarian, 109%; in the experiment on OVCAR-4 ovarian, 107%. The growth in the experiment on SK-OV-3 ovarian is 79.1%; with OVCAR-3 ovarian, 95.6%; in the experiment with HS 578T breast, 97.2%; with NCI/ADR-RES ovarian it was 83.3%.

As to `O=C(CCCCCCC(=O)Nc1ccccc1)NO`, the growth in the experiment with EKVX NSCLC was 28.8%; in the experiment on SN12C renal, 11.7%; with UO-31 renal, -2.53% (active); with TK-10 renal, 6.84% (active); with ACHN renal, 4.68% (active); in the experiment on CAKI-1 renal it was -28.3% (active). In addition, the growth is -44.9% (active) in the experiment with A498 renal; -5.35% (active) in the experiment with MOLT-4 leukemia; 9.82% (active) in the experiment with SR leukemia; 12.8% in the experiment on RPMI-8226 leukemia; 9.38% (active) in the experiment on OVCAR-8 ovarian; 1.38% (active) in the experiment on OVCAR-5 ovarian. The growth in the experiment on SK-OV-3 ovarian was 1.71% (active); in the experiment on IGROV1 ovarian, 23.7%; in the experiment on OVCAR-3 ovarian, -1.79% (active); in the experiment with HS 578T breast, 22.2%; in the experiment on NCI/ADR-RES ovarian, -18.2% (active).

Regarding `CCCCc1oc2ccccc2c1C(=O)c1cc(I)c(OCCN(CC)CC)c(I)c1`, the growth in the experiment with EKVX NSCLC is 3.63% (active); in the experiment on SN12C renal, 5.13% (active); with UO-31 renal it was -37% (active); in the experiment with TK-10 renal, -40.5% (active); in the experiment on ACHN renal, 20%; in the experiment with CAKI-1 renal it was -21% (active). Moreover, the growth is -47.3% (active) with A498 renal; -32.2% (active) in the experiment with CCRF-CEM leukemia; -54.3% (active) with MOLT-4 leukemia; -51.8% (active) in the experiment with SR leukemia; -29.5% (active) in the experiment on RPMI-8226 leukemia; -10% (active) in the experiment with OVCAR-8 ovarian. Further, the growth in the experiment with OVCAR-5 ovarian was -36% (active); in the experiment on OVCAR-4 ovarian, 10.3%; with SK-OV-3 ovarian, -38.1% (active); in the experiment on IGROV1 ovarian, 29.5%; in the experiment with OVCAR-3 ovarian it was 12%; in the experiment with HS 578T breast it was -19.3% (active). The growth in the experiment with NCI/ADR-RES ovarian was -20.3% (active).

Take `N=C1S/C(=C/c2ccc(-c3ccc4c(c3)C(=O)NC4=O)o2)C(=O)N1c1ccc(Br)cc1`: the growth in the experiment with SN12C renal was 56.3%; in the experiment on UO-31 renal it was -13.3% (active); in the experiment on TK-10 renal, 42.6%; in the experiment on ACHN renal, 52%; with CAKI-1 renal, 33.7%; in the experiment on A498 renal, 39.5%. In addition, the growth with MOLT-4 leukemia was 52.2%; with SR leukemia, 25%; with RPMI-8226 leukemia, 38.8%; with OVCAR-8 ovarian, 37.8%; with OVCAR-5 ovarian, 86.3%; with OVCAR-4 ovarian, 1.3% (active). The growth in the experiment with SK-OV-3 ovarian was 62.3%; in the experiment with IGROV1 ovarian, 21.9%; in the experiment with OVCAR-3 ovarian it was 51.4%; in the experiment on HS 578T breast, 61.6%; with NCI/ADR-RES ovarian, 50.5%.

On to `Nc1nc(-c2ccc(Cl)cc2)cc(-c2cc3ccccc3oc2=O)n1`, for which the growth with EKVX NSCLC was 86.2%; in the experiment with SN12C renal, 98.5%; with UO-31 renal it was 69%; in the experiment on TK-10 renal, 95.7%; in the experiment with ACHN renal, 92.5%; in the experiment on CAKI-1 renal, 84.1%. Moreover, the growth in the experiment on A498 renal was 99.5%; in the experiment on CCRF-CEM leukemia, 103%; in the experiment with MOLT-4 leukemia it was 93.8%; in the experiment with SR leukemia, 106%; in the experiment on RPMI-8226 leukemia, 98.6%; in the experiment on OVCAR-8 ovarian it was 106%. Also, the growth with OVCAR-5 ovarian is 108%; in the experiment with OVCAR-4 ovarian, 100%; in the experiment on IGROV1 ovarian, 55.1%; in the experiment with OVCAR-3 ovarian it was 100%; in the experiment with HS 578T breast, 107%; in the experiment with NCI/ADR-RES ovarian it was 108%.

For the compound `Cc1nc2n(c(=O)c1CCN1CCC(c3noc4cc(F)ccc34)CC1)CCC[C@@H]2O`, the growth with EKVX NSCLC is 92.8%; in the experiment with SN12C renal, 101%; in the experiment on UO-31 renal, 80%; with TK-10 renal, 109%; in the experiment with ACHN renal, 95.9%; with CAKI-1 renal, 102%. Further, the growth with A498 renal is 80.5%; in the experiment on MOLT-4 leukemia, 96.9%; with SR leukemia, 93.8%; in the experiment with RPMI-8226 leukemia it was 111%; in the experiment with OVCAR-8 ovarian, 97.5%; with OVCAR-5 ovarian, 88.6%. Moreover, the growth in the experiment on OVCAR-4 ovarian is 105%; in the experiment with SK-OV-3 ovarian, 103%; in the experiment on IGROV1 ovarian, 105%; in the experiment with OVCAR-3 ovarian, 106%; in the experiment with HS 578T breast, 100%; with NCI/ADR-RES ovarian, 97.2%.

Take `C=C(NC(=O)C(=C)NC(=O)c1csc(C2=NC3c4csc(n4)C4NC(=O)c5csc(n5)C(C(C)(O)C(C)O)NC(=O)C5CSC(=N5)C(=CC)NC(=O)C(C(C)O)NC(=O)c5csc(n5)C3(CC2)NC(=O)C(C)NC(=O)C(=C)NC(=O)C(C)NC(=O)C(C(C)CC)NC2C=Cc3c(C(C)O)cc(nc3C2O)C(=O)OC4C)n1)C(N)=O` (centres undefined): the growth is 72.2% in the experiment on EKVX NSCLC; 25.6% in the experiment with SN12C renal; 64.7% in the experiment on UO-31 renal; 27.7% with TK-10 renal; 23.6% in the experiment with ACHN renal; 71.4% in the experiment with CAKI-1 renal. Besides, the growth with A498 renal was -41.5% (active); with CCRF-CEM leukemia, -10.1% (active); with MOLT-4 leukemia, -36.9% (active); in the experiment on SR leukemia, -7.28% (active); in the experiment on RPMI-8226 leukemia, 10.1%; in the experiment on OVCAR-8 ovarian it was 20.4%. Also, the growth in the experiment on OVCAR-5 ovarian was 34%; with OVCAR-4 ovarian, 33.1%; with SK-OV-3 ovarian it was 99.8%; with IGROV1 ovarian, 64.6%; with OVCAR-3 ovarian, 34%; in the experiment with HS 578T breast, 42.5%. For the same compound, the growth with NCI/ADR-RES ovarian was 86.3%.
